Test results from PubChem BioAssay (NCATS).
Several values for one entry are separate records, joined by “and”; a condition that tells them apart may be missing. Equal values may be shown once. Records with an inconclusive call do not appear. A call without a number means that no potency is given here. More than one record can exist for a structure, and the calls need not agree. Activity calls are given as the source filed them. Unless noted, calls follow the shape of the dose curve; as a rule, active = well fitted curve in the direction sought with a large enough effect; inconclusive = small, poorly fitted or top-dose-only effect, or another doubt; inactive = no such curve, though single readings can be large; an effect the other way counts as inactive or inconclusive.

Legend:
[1] = biological target: Protein phosphatase 1D (Homo sapiens) (UniProt O15297); test: Rhodamine-PBP qHTS Assay for Modulators of WT P53-Induced Phosphatase 1 (WIP1) (AID 1347425)
Chain of Protein phosphatase 1D (Homo sapiens) (O15297 whole entry, looked up): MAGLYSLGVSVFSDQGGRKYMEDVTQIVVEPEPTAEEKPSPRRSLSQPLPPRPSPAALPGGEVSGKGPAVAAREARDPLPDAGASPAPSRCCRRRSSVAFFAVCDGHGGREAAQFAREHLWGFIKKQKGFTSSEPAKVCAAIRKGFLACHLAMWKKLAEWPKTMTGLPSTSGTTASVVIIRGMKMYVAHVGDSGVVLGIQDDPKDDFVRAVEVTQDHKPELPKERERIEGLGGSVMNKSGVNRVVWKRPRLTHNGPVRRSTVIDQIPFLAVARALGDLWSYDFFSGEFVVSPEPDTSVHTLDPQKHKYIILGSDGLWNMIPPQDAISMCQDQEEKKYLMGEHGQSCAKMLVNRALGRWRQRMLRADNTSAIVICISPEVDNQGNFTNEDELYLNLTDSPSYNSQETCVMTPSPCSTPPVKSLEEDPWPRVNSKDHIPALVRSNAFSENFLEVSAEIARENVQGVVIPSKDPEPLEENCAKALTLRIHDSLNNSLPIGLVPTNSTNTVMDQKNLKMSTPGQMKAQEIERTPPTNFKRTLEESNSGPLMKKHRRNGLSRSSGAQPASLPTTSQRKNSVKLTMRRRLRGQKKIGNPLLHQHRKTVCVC
In short: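 WIP1 (5 nM final) was preincubated with compound for 1 hour at room temperature. It then dephosphorylated 10 uM VEPPL-pS-QETFS peptide in Tris-HCl pH 7.5 with 30 mM MgCl2. Released Pi was detected by 10 uM Rh-PBP fluorescence (ex 525/em 598 nm) read at 1-min intervals for 11 min, as delta f1 - f0.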

[2] = Primary qHTS for inhibitors of La Crosse Virus (LACV) - induced cell death in SH-SY5Y cells (AID 1508616); also: potency is read from the fitted curve at half-maximal effect;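 as to activity change: top concentration of the series differs between compounds; higher means more rescue of cells from virus-induced death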
In short: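 SH-SY5Y, 6000 cells/well; cpd via pin tool in DMSO; LACV 0.01 MOI; 6 d 37C 5% CO2; ATPLite, 5 min RT; luminescence normalized to ±virus DMSO controls.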

[3] = biological target: Calcium and integrin-binding protein 1 (Homo sapiens) (UniProt Q99828); test: Primary qHTS for Identification of Calcium Integrin Binding Protein 1 (CIB1) Competitor (AID 1508620);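 also: GST tagged CIB1 binding a fluorescein labelled alphaIIb integrin peptide tracer; top concentration of the series differs between compounds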
Chain of Calcium and integrin-binding protein 1 (Homo sapiens) (Q99828 whole entry, looked up): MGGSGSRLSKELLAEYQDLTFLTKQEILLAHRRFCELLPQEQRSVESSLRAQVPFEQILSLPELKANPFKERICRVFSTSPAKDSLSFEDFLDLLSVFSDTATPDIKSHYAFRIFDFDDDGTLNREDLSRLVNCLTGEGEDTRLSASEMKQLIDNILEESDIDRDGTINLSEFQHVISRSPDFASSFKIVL
In short: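 CIB1-GST (1 uM final) and compound incubated 15 min at room temperature before adding FITC-alphaIIb peptide tracer (100 nM final). Competition for binding read by fluorescence polarization (ex 480, em 540) after another 15 min at room temperature.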

[4] = Primary qHTS for small molecule stabilizers of the endoplasmic reticulum resident proteome: Secreted ER Calcium Modulated Protein (SERCaMP) assay (AID 1508630)
In short: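 The SH-SY5Y reporter protocol was run at 3 concentrations up to 38.3 uM (primary) or 11 concentrations (follow-up): 16 h compound, 100 nM thapsigargin for 4 h, then extracellular luciferase luminescence.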

[5] = A High-Content qHTS Against Drug Library for the Identification of Small Molecules that Inhibit DYT1 Early Onset Primary Dystonia-Associated Cell Pathology (AID 1645839; calls by dose curve; also: series mostly up to about 46 µM)
In short: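 High-content imaging quantified EGFP-TorsinA mislocalization in HEK293-derived cells inducibly expressing DYT1 mutant torsinA, after 48 h exposure to compound given together with tetracycline induction. Cell count served as a toxicity channel alongside %pathology.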

[6] = biological target: Cytochrome P450 2D6 (Homo sapiens) (UniProt P10635); test: Cytochrome P450 family 2 subfamily D member 6 (CYP2D6) small molecule antagonists: luciferase biochemical (cell-free) qHTS assay (AID 1645840; active = well fitted curve in the direction sought with a large enough effect in the repeat runs; an effect the other way counts as inactive or inconclusive; also: nearly all actives have a fitted effect of over 55% in size; also: potency is read from the fitted curve at half-maximal effect; as to activity change, negative = inhibition: series mostly up to about 57 µM)
Chain of Cytochrome P450 2D6 (Homo sapiens) (P10635 whole entry, looked up): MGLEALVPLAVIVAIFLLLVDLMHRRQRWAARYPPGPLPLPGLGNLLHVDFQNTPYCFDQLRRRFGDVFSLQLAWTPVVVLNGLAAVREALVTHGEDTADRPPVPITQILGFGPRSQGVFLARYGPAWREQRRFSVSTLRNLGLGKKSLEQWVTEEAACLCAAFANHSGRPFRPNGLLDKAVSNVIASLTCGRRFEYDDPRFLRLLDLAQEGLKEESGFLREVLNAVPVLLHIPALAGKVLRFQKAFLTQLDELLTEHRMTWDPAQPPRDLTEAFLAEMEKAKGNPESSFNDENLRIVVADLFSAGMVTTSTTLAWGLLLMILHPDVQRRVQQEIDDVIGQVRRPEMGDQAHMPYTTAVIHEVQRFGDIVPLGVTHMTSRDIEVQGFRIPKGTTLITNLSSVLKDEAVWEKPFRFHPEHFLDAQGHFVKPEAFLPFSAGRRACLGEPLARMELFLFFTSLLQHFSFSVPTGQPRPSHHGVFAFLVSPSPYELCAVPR
In short: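 P450-Glo CYP2D6 system: proluciferin substrate converted by enzyme to luciferin, read by luminescence proportional to activity. Enzyme-substrate mix with compound 10 min at room temperature, then NADPH regeneration 1 h before detection reagent.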

[7] = Primary qHTS for inhibitors of nuclear receptor binding SET domain protein 2 (NSD2) in an isogenic RCH-ACV NSD2 p.E1099K mutant (9B) (AID 1645876); also: nearly all actives have a fitted effect of over 70% in size; also: potency is read from the fitted curve at half-maximal effect
[8] = Primary qHTS for inhibitors of nuclear receptor binding SET domain protein 2 (NSD2) in an RCH-ACV wild type WT cells (2C) (AID 1645877); also: nearly all actives have a fitted effect of over 70% in size; also: potency is read from the fitted curve at half-maximal effect
[9] = biological target: Cytochrome P450 2C9 (Homo sapiens) (UniProt P11712); test: Cytochrome P450 family 2 subfamily C member 9 (CYP2C9) small molecule antagonists: luciferase biochemical (cell-free) qHTS assay (AID 1645842; active = well fitted curve in the direction sought with a large enough effect in the repeat runs; an effect the other way counts as inactive or inconclusive; also: nearly all actives have a fitted effect of over 55% in size; also: potency is read from the fitted curve at half-maximal effect; as to activity change, negative = inhibition: series mostly up to about 57 µM)
Chain of Cytochrome P450 2C9 (Homo sapiens) (P11712 whole entry, looked up): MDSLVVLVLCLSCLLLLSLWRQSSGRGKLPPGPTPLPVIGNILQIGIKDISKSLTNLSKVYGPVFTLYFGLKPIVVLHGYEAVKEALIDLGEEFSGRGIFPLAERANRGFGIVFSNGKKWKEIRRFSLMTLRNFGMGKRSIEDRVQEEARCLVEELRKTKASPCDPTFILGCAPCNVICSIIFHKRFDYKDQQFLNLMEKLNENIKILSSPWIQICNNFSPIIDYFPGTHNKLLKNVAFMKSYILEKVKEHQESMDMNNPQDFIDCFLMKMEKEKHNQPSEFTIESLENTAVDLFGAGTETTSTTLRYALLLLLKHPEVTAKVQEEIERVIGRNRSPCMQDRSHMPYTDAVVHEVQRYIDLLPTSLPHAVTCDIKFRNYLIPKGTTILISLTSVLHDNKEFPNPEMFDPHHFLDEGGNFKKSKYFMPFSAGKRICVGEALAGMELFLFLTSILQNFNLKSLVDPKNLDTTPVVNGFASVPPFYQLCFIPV
In short: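 P450-Glo CYP2C9 system: proluciferin substrate with enzyme in mix containing 0.4% BSA, 10 min at room temperature, then NADPH regeneration solution added and incubated 1 h at 37C. Detection reagent stopped reaction; luminescence read after 20 min as RLU.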

[10] = Counterscreen qHTS for small molecule stabilizers of the endoplasmic reticulum resident proteome: GLuc-NoTag assay (AID 1508627); also: series mostly up to about 76 µM
In short: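 Counterscreen line: SH-SY5Y-GLuc-NoTag cells, treated with compound 19 hr before a 4 hr, 100 nM thapsigargin calcium depletion. Secreted Gaussia luciferase in the medium was measured by luminescence after coelenterazine was added (0.07x final), with cells unlysed.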

[11] = Confirmatory qHTS for small molecule stabilizers of the endoplasmic reticulum resident proteome: Secreted ER Calcium Modulated Protein (SERCaMP) assay (AID 1508628); also: series mostly up to about 76 µM; nearly all actives have a fitted effect of over 40% in size
In short: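 Reporter secretion upon ER calcium depletion (100 nM thapsigargin, 4 h, 37C) is measured as medium luminescence with coelenterazine, after 16 h compound pretreatment of SH-SY5Y-GLuc-SERCaMP cells; primary at three concentrations up to 38.3 uM, follow-up at 11 (up to 76.6 uM).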

[12] = biological target: Cytochrome P450 3A4 (Homo sapiens) (UniProt P08684); test: Cytochrome P450 family 3 subfamily A member 4 (CYP3A4) small molecule antagonists: luciferase qHTS assay (AID 1645841; active = well fitted curve in the direction sought with a large enough effect in the repeat runs; an effect the other way counts as inactive or inconclusive; also: nearly all actives have a fitted effect of over 45% in size)
Chain of Cytochrome P450 3A4 (Homo sapiens) (P08684 whole entry, looked up): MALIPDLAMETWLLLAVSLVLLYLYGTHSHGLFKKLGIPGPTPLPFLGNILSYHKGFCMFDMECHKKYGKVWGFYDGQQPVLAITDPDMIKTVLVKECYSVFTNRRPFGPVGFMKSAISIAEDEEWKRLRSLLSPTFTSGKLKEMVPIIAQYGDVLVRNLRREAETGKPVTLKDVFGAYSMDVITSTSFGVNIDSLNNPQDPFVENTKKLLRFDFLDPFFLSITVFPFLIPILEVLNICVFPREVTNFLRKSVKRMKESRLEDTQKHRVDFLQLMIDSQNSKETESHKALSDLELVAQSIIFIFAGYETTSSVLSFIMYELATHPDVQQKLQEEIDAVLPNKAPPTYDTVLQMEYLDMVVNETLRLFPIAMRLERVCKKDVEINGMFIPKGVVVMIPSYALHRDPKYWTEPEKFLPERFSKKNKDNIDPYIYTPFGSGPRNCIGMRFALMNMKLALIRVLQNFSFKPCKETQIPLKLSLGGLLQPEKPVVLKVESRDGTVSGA
In short: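 Luminescent CYP3A4 activity readout: compounds plus enzyme-substrate mix 10 min at room temperature, reaction started with NADPH regenerating system for 1 h, stopped with detection reagent, read after 20 min. Ketoconazole served as control.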

[13] = Cell Viability qHTS for small molecule stabilizers of the endoplasmic reticulum resident proteome (AID 1508629); conditions: cell viability counter-screen, 100 nM thapsigargin for final 4 h;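 also: human SH-SY5Y neuroblastoma cells carrying the GLuc-SERCaMP reporter; compound exposure about 46 h in total before the viability read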

SMILES: COc1cc(NS(=O)(=O)c2ccc(N)cc2)nc(OC)n1
- outcome [1]: inactive
- Potency [2]: inactive
- outcome [3]: inactive
- Potency [4]: inactive
- Potency [5]: inactive
- Potency [6]: inactive
- Potency [7]: inactive
- Potency [8]: inactive

SMILES: CCOCC(O)COc1ccc(NC(=O)CC[S+](C)C)cc1 (stereo unspecified)
- outcome [1]: inactive
- Potency [2]: inactive
- outcome [3]: inactive
- Potency [4]: inactive
- Potency [5]: inactive
- Potency [6]: inactive
- Potency [9]: inactive
- Potency [7]: inactive
- Potency [8]: inactive

SMILES: COc1ccc2cc3[n+](cc2c1OC)CCc1cc2c(cc1-3)OCO2
- outcome [1]: inactive
- Potency [2]: inactive
- outcome [3]: inactive
- Potency [4]: inactive
- Potency [5]: inactive
- Potency [6]: 1.55 µM (active)
- Potency [9]: inactive
- Potency [7]: 11.9 µM (active) and 5.9 µM (active)
- Potency [8]: 11.9 µM (active) and 3.32 µM (active)

SMILES: CC(C)(Sc1cc(C(C)(C)C)c(O)c(C(C)(C)C)c1)Sc1cc(C(C)(C)C)c(O)c(C(C)(C)C)c1
- outcome [1]: inactive
- Potency [2]: inactive
- outcome [3]: inactive
- outcome [10]: inactive
- Potency [11]: inactive
- Potency [4]: inactive
- Potency [5]: inactive
- Potency [6]: inactive
- Potency [9]: inactive
- Potency [7]: inactive
- Potency [8]: inactive and 8.33 µM (active)

SMILES: Cc1noc(NS(=O)(=O)c2ccc(N)cc2)c1C
- outcome [1]: inactive
- Potency [2]: inactive
- outcome [3]: inactive
- Potency [4]: inactive
- Potency [5]: inactive
- Potency [6]: inactive
- Potency [9]: inactive

SMILES: N[C@@H](C(=O)N[C@@H]1C(=O)N2C(C(=O)O)=C(Cl)CS[C@H]12)c1ccccc1
- activity change, negative = inhibition [1]: 10.7% [at 11.5 µM] (inactive)
- activity change [2]: -11.4% [at 0.858 µM] (inactive)
- outcome [3]: inactive
- Potency [4]: inactive
- % pathology change, negative = correction [5]: 10.3% [at 9.22 µM] (inactive)
- activity change, negative = inhibition [6]: 16.7% [at 11.5 µM] (inactive)
- activity change, negative = inhibition [9]: 11.4% [at 11.5 µM] (inactive)
- outcome [7]: inactive [at 9.23 µM]
- activity change, negative = cell killing [8]: -2.72% [at 9.23 µM] (inactive)

SMILES: NS(=O)(=O)c1cc2c(cc1Cl)NC(C(Cl)Cl)NS2(=O)=O (stereo unspecified)
- outcome [1]: inactive
- Potency [2]: inactive
- outcome [3]: inactive
- Potency [4]: inactive
- Potency [5]: inactive
- Potency [6]: inactive
- Potency [9]: inactive
- Potency [7]: inactive
- Potency [8]: inactive

SMILES: Nc1nc(F)nc2c1ncn2[C@@H]1O[C@H](CO)[C@@H](O)[C@@H]1O
- outcome [1]: inactive
- Potency [2]: inactive
- outcome [3]: inactive
- Potency [4]: inactive
- Potency [5]: inactive
- Potency [6]: inactive
- Potency [9]: inactive
- Potency [7]: 2.09 µM (active) and 94.4 nM (active) and 1.29 µM (active)
- Potency [8]: 2.63 µM (active) and 84.1 nM (active) and 1.29 µM (active)

SMILES: CN1CCN(c2c(F)cc3c(=O)c(C(=O)O)cn4c3c2OCN4C)CC1
- outcome [1]: inactive
- Potency [2]: inactive
- outcome [3]: inactive
- Potency [4]: inactive
- Potency [5]: inactive
- Potency [6]: inactive
- Potency [9]: inactive

SMILES: COCCCOc1cc(C[C@@H](C[C@H](N)[C@@H](O)C[C@H](C(=O)NCC(C)(C)C(N)=O)C(C)C)C(C)C)ccc1OC
- outcome [1]: inactive
- Potency [2]: inactive
- outcome [3]: inactive
- Potency [4]: inactive
- Potency [5]: inactive
- Potency [6]: inactive
- Potency [9]: inactive
- Potency [8]: inactive

SMILES: O=C(NCC1CN(c2ccc(N3CCOCC3=O)cc2)C(=O)O1)c1ccc(Cl)s1 (stereo unspecified)
- outcome [1]: inactive
- Potency [2]: inactive
- outcome [3]: inactive
- Potency [4]: inactive
- Potency [5]: inactive
- Potency [6]: inactive
- Potency [9]: 8.71 µM (active) and 3.79 µM (active)

SMILES: CCN[C@H]1C[C@H](C)S(=O)(=O)c2sc(S(N)(=O)=O)cc21
- outcome [1]: inactive
- Potency [2]: inactive
- outcome [3]: inactive
- Potency [4]: inactive
- Potency [5]: inactive
- Potency [6]: inactive
- Potency [9]: inactive
- Potency [7]: inactive
- Potency [8]: inactive

SMILES: CCOC(=O)c1ccc(C#Cc2ccc3c(c2)C(C)(C)CCS3)nc1
- outcome [1]: inactive
- Potency [2]: inactive
- outcome [3]: inactive
- Potency [4]: inactive
- Potency [5]: inactive
- Potency [6]: inactive
- Potency [9]: inactive
- Potency [7]: inactive
- Potency [8]: inactive

SMILES: COc1ccc(C(=O)CC(=O)c2ccc(C(C)(C)C)cc2)cc1
- outcome [1]: inactive
- Potency [2]: inactive
- outcome [3]: inactive
- Potency [4]: inactive
- Potency [5]: inactive
- Potency [6]: inactive
- Potency [9]: inactive
- Potency [7]: inactive
- Potency [8]: inactive

SMILES: O=S(=O)(O)CCS
- outcome [1]: inactive
- Potency [2]: inactive
- outcome [3]: inactive
- Potency [4]: inactive
- Potency [5]: inactive
- Potency [6]: inactive
- outcome [12]: inactive
- Potency [9]: inactive
- Potency [7]: inactive
- Potency [8]: inactive

SMILES: CCOc1cc(N)c(Cl)cc1C(=O)NCC1CN(Cc2ccc(F)cc2)CCO1 (stereo unspecified)
- outcome [1]: inactive
- Potency [2]: inactive
- outcome [3]: inactive
- outcome [10]: inactive
- Potency [11]: inactive
- max response [13]: -7.94% (inactive)
- Potency [6]: 15.5 µM (active)
- Potency [9]: inactive
- Potency [7]: 21.1 µM (active)

SMILES: CCC(=O)O[C@]1(C(=O)CCl)[C@@H](C)C[C@H]2[C@@H]3CCC4=CC(=O)C=C[C@]4(C)[C@@]3(F)[C@@H](O)C[C@@]21C
- outcome [1]: inactive
- Potency [2]: inactive
- outcome [3]: inactive
- Potency [4]: inactive
- Potency [5]: inactive
- Potency [6]: 11 µM (active)
- Potency [9]: 17.4 µM (active)
- Potency [7]: 23.5 µM (active)
- Potency [8]: inactive and 1 nM (active)

SMILES: Cc1c(-c2ccc(O)cc2)n(Cc2ccc(OCCN3CCCCCC3)cc2)c2ccc(O)cc12
- outcome [1]: inactive

SMILES: O=C(O)CSCC(=O)NC1CCSC1=O (stereo unspecified)
- outcome [1]: inactive
- Potency [2]: inactive
- outcome [3]: inactive
- Potency [4]: inactive
- Potency [5]: inactive
- Potency [6]: inactive
- Potency [9]: inactive
- Potency [7]: inactive
- Potency [8]: inactive

SMILES: Cn1c(=O)c2c(ncn2CC(O)CO)n(C)c1=O (stereo unspecified)
- outcome [1]: inactive
- Potency [2]: inactive
- outcome [3]: inactive
- Potency [4]: inactive
- Potency [5]: inactive
- Potency [6]: inactive
- Potency [9]: inactive
- Potency [7]: inactive
- Potency [8]: inactive

SMILES: COC(=O)Nc1nc2ccc(Sc3ccccc3)cc2[nH]1
- outcome [1]: inactive
- Potency [2]: 0.199 µM (active)
- outcome [3]: inactive
- Potency [4]: inactive
- Potency [5]: inactive
- Potency [6]: inactive
- Potency [9]: inactive
- Potency [7]: 266 nM (active) and 417 nM (active)
- Potency [8]: 266 nM (active) and 372 nM (active)
